Compound activity from PubChem BioAssay.
NRP1-CendR mod = modulators of CendR peptide binding to NRP-1, primary screen, biochemical, fluorescence polarization, uHTS; inhibition, % at 25 µM; FAM-RPARPAR peptide binding to NRP-1; AID 602438, 2012; actives 0.85% (n = 360,000); Neuropilin-1 (Homo sapiens), O14786;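 active means inhibition or corrected inhibition above about 18%, plus a signal ratio from 0.5 to 1.5, limit read from the data, passing the limit was not always enough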
ALR H2O2 inh = inhibitors of human ALR sulfhydryl oxidase, primary screen, biochemical, H2O2 detection, HRP-luminol luminescence, single point; purified ALR, DTT oxidation; inhibition, % (concentration not given with the values); actives 3.8% (n = 290,000); AID 485317, 2010;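 active means mean replicate inhibition above about 79%, with every replicate also reaching it, limit read from the data; inconclusive means only one of the two criteria met; inactive means mean below limit and not every replicate reaching it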
PDI inh = inhibitors of human PDI, primary screen, biochemical, turbidity, single point, plate reader; Protein disulfide-isomerase (Homo sapiens), P07237; PDI insulin aggregation turbidity, A650, 90 min; inhibition, % at 10 µM; AID 588391, 2011; actives 0.052% (n = 350,000);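 active means mean inhibition across replicates of 30% or more, whatever share of single replicates reach that level; inconclusive means mean inhibition below 30% while every single replicate reaches 30%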
ARNT-TACC3 inh = disruptors of ARNT/TACC3 protein interaction, primary screen, biochemical, AlphaScreen, single concentration | actives 0.66% (n = 390,000) | Transforming acidic coiled-coil-containing protein 3 (Homo sapiens), Q9Y6A5 | inhibition, % at 9.99 µM | AlphaScreen His-ARNT PAS-B/GST-TACC3 binding, luminescence; TACC3 fragment carries E629A point mutation;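 active means mean inhibition of replicates at least 50% and at least half of replicates each reaching 50%; inconclusive means half or more replicates reach 50% but mean below 50%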;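 further: 0% = complete ARNT plus TACC3 wells and 100% = ARNT alone without TACC3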
PglD inh = C. jejuni PglD acetyltransferase inhibitors, primary screen, biochemical, DTNB colorimetric, single point | purified PglD enzyme, DTNB colorimetric CoA detection | AID 602405, 2012 | inhibition, % at 12.5 µM | actives 0.098% (n = 360,000); in the data active means inhibition above about 16%, passing the limit was not always enough; inconclusive means no clear call, values can overlap the other calls
ERp5 block = inhibitors of ERp5-driven insulin aggregation, primary screen, biochemical, turbidity, absorbance 650 nm, single point | Protein disulfide-isomerase A6 (Homo sapiens), Q15084 | 90 min | inhibition, % at 9.99 µM | actives 0.05% (n = 350,000) | AID 651711, 2012;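 active means mean replicate inhibition above about 25%, with every replicate also reaching it, limit read from the data, passing the limit was not always enough; inconclusive means only one of those two criteria met; inactive means neither criterion met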
Target sequence (Q15084 whole entry, looked up): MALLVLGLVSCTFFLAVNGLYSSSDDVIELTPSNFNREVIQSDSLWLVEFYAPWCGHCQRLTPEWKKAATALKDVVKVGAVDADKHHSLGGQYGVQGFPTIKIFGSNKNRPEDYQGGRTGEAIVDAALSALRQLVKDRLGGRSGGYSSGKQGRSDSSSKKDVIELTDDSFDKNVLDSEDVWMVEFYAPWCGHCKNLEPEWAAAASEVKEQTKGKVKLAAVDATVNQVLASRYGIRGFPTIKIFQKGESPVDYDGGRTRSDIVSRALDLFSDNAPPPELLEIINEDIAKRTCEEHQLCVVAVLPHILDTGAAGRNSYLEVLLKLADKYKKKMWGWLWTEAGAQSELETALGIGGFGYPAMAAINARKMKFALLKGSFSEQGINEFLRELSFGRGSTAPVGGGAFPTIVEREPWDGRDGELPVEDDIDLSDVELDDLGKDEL
Starred values were filed as active, the others as inactive; ? = inconclusive; · = no result shown. The sample as a whole holds a higher share of hits than the screen did.

SMILES	NRP1-CendR mod	ALR H2O2 inh	PDI inh	ARNT-TACC3 inh	PglD inh	ERp5 block
C[C@H](CO)N1C[C@H](C)[C@H](CN(C)C)Oc2cc(-c3cccc(F)c3)ccc2S1(=O)=O	·	·	·	-3	2	0
CCN(CCNC(=O)c1cccc(N2CCCC2=O)c1)c1ccccc1	-4	98*	-4	1	-3	·
CN(Cc1cccnc1)C(=O)c1ccc2nc(Cc3ccccc3F)oc2c1	-3	97*	1	5	4	-2
N#C[C@@H]1[C@@H](c2ccc(C#CC3CCCCC3)cc2)[C@@H](CO)N1C(=O)Cc1ccccn1	·	·	·	7	-1	-2
CC=Cc1ccc2n(c1=O)C[C@@H]1[C@@H](CO)[C@H](C(=O)NC3CCC3)[C@H]2N1Cc1ccncc1 (mixture of isomers)	·	·	·	·	·	8
COc1ccc2c3c(n(C)c2c1)[C@H](CO)N(Cc1cc(F)ccc1F)CC31CN(C(C)=O)C1	·	·	·	·	·	1
CCc1ccc(S(=O)(=O)N2CC(=O)Nc3ccccc32)cc1	10	2	12	0	0	-2
C[C@H]1CN([C@@H](C)CO)C(=O)c2cccc(NS(=O)(=O)c3ccc(Cl)cc3)c2O[C@@H]1CN(C)S(=O)(=O)c1ccc(F)cc1	·	·	·	4	2	·
COCCNC(=O)COc1ccc(Nc2ccccc2)cc1	-1	99*	11	5	·	·
CC(C)c1ccc(OCC(=O)Nc2cccc(C(=O)Nc3ccccc3C(=O)O)c2)cc1	-12	98*	1	·	·	-4
COC(=O)CSc1nc2cc3c(cc2cc1C)OCO3	5	21	2	-4	0	0
O=c1nccc(N/N=C/c2cccc(O)c2)[nH]1	-5	52	4	27	12	1
CCOC(=O)c1oc2cccc(O)c2c1C	-1	2	8	-2	-7	·
CCC(=O)N1C[C@@H](C)[C@@H](OC)CN(C)C(=O)c2ccc(NC(=O)c3cnccn3)cc2OC[C@@H]1C	·	·	·	-3	7	3
COc1ccc(OC)c(CNc2ncc(-c3cccc([N+](=O)[O-])c3)n2C)c1	0	98*	3	21	-8	1
CCSc1nnc(NC(=O)C2CCCN(S(=O)(=O)c3cnc[nH]3)C2)s1 (stereo unspecified)	6	93*	-3	-23	-5	5
Cc1ccc(CNC(=O)CC(C)S(=O)(=O)c2ccc3c(c2)NC(=O)CS3)o1 (stereo unspecified)	-69	98*	-8	19	6	10
CCC(=O)N1CCc2cc(S(=O)(=O)CCC(=O)Nc3nc(C)cs3)ccc21	3	99*	11	-3	-3	·
CS(=O)(=O)Nc1ccc2c(c1)[C@@H]1C[C@H](CC(=O)NCC3CC3)O[C@@H](CO)[C@@H]1O2	·	·	·	-3	2	-1
Cc1ccc(CC(=O)O/N=C(\N)Cc2ccc([N+](=O)[O-])cc2)cc1	-3	35	-5	-17	·	0
COc1ccc(S(=O)(=O)Nc2ccccc2OC)cc1C	2	-3	-2	-11	3	·
C[C@@H]1CN([C@@H](C)CO)C(=O)c2cc(NS(=O)(=O)c3cn(C)cn3)ccc2O[C@@H]1CN(C)Cc1ccc(C(=O)O)cc1	·	·	·	-7	0	-3
COCCN(CCOC)S(=O)(=O)c1ccc(C(=O)Nc2nnc(COC)o2)cc1	4	0	-2	32	·	2
CN1C(=O)CC2(C)C1=CCc1scnc12 (stereo unspecified)	19*	·	·	·	·	1
CCOc1cc(CNc2ccc(N3CCCCC3)cc2)cc(Br)c1OCC(=O)NC(C)(C)C	-3	32	-3	4	2	·
SMILES	NRP1-CendR mod	ALR H2O2 inh	PDI inh	ARNT-TACC3 inh	PglD inh	ERp5 block
Oc1ccc(/C=N/NC(=S)Nc2cccnc2)c(O)c1O	-42	·	11	64*	4	-1
CO[C@@H]1CN(C)C(=O)c2cc(NC(=O)c3ccc(F)cc3)ccc2OC[C@@H](C)N(C(=O)c2ccc(F)cc2)C[C@@H]1C	·	·	·	-3	1	3
C[C@H]1CN([C@@H](C)CO)C(=O)c2cc(NC(=O)Nc3cccc4ccccc34)ccc2O[C@@H]1CN(C)Cc1ccc(-c2ccccc2)cc1	25*	1	2	-1	-1	-5
Oc1c(CN2CCOCC2)cc(CN2CCOCC2)cc1CN1CCOCC1	29*	·	-61	-3	1	-11
C[C@@H]1CN([C@H](C)CO)C(=O)c2cc(NC(=O)Nc3cccc4ccccc34)ccc2O[C@@H]1CN(C)Cc1ccccc1	·	·	·	15	3	0
CCC(=O)N1CCc2cc(S(=O)(=O)CCC(=O)Nc3ccc(C)cn3)ccc21	10	99*	3	-1	·	·
COC(=O)COc1ccc2cc(-c3ccc(OC)cc3)c(=O)oc2c1	20*	0	5	-5	1	-4
Cc1[nH]c2ccccc2c1-c1csc(NC(=O)CSCC(=O)O)n1	-16	100*	-3	0	·	3
CCCCCCCc1c(C#N)c(N)[nH]c(=S)c1C#N	·	96*	·	·	·	2
CC(C)c1ccc(NC2CCCN(C(=O)CCN3CCCCO3)C2)cc1 (stereo unspecified)	2	79*	7	-1	-1	1
Cc1ccc(S(=O)(=O)N2CCCC(C(=O)NC3=NCCS3)C2)cc1 (stereo unspecified)	5	3	-2	-9	·	·
C[C@@H]1CN([C@H](C)CO)C(=O)c2cc(NC(=O)Nc3cccc4ccccc34)ccc2O[C@@H]1CN(C)Cc1ccc(-c2ccccc2)cc1	·	·	·	11	0	-4
CCC(C)NC(=O)CSc1ccc(NC(C)=O)cc1 (stereo unspecified)	7	-3	0	-3	0	·
O=C(C[C@H]1C=C[C@@H](NC(=O)c2ccc(F)cc2)[C@@H](CO)O1)NCCc1ccccc1	·	·	·	-5	1	-1
COCCNC(=O)/C(C#N)=C/c1ccc2c(c1)OCO2	35*	4	-3	-5	·	1
CCC(C)/C(C)=N/NC(=O)c1ccc(CSc2nc3ccccc3s2)cc1 (stereo unspecified)	14	42	-25	2	-10	1
Cc1nn(-c2ccccc2)c(C)c1/C=N\N1CCN(c2ccc(Cl)cc2)CC1	25*	7	1	-2	·	·
N#CCC(=O)Nc1sc2c(c1C(N)=O)CCCC2	-20	90*	-5	-25	4	2
O=C(O)c1cccc(Cn2c(Cl)c(/C=N/NC(=O)c3ccc(O)cc3)sc2=O)c1	-51	1	3	41*	0	6
C[C@@H]1CCCCO[C@H](CN(C)C(=O)c2ccncc2)[C@H](C)CN([C@H](C)CO)C(=O)c2cc(NC(=O)c3ccncc3)ccc2O1	·	·	·	29	-2	5
